Among all 5,500 compounds or so, about 2,000 (36%) were called active. About 18% were inconclusive and are not listed. The list shows a part of the results. A number with no mark means an inactive call. Cut-off read from the data, not from the text of the source: active = normalized growth mostly below about 0.91 (no sharp cut-off); inconclusive = no clear call, values can overlap the other calls; inactive = mostly above about 0.92.
Experiment: chemical genetic growth profiling, strain panel (AID 1159580);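 note: tested at 20 µM; growth read once vehicle control cultures reached saturation at 30 °C; 1 = growth at the plate median or of vehicle wells; lower values mean less growth of the strain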
Conditions: growth OD

CCCCC/C=C\C/C=C\C/C=C\C/C=C\CCCC(=O)O
normalized growth (S. cerevisiae deletion strains, locus YJR043C, strain POL32, active compounds read low): 0.975 | normalized growth (S. cerevisiae deletion strains, locus YJR075W, strain HOC1, active compounds read low): 0.968 | normalized growth (S. cerevisiae deletion strains, locus YKL009W, strain mrt4, active compounds read low): 0.982 | normalized growth (S. cerevisiae deletion strains, locus YKL068W, active compounds read low): 0.973 | normalized growth (S. cerevisiae deletion strains, locus YKL085W, strain MDH1 (second series), active compounds read low): 0.958 | normalized growth (S. cerevisiae deletion strains, locus YKL085W, strain MDH1, active compounds read low): 0.958 | normalized growth (S. cerevisiae deletion strains, locus YKL160W, strain elf1, active compounds read low): 0.98 | normalized growth (S. cerevisiae deletion strains, locus YKL190W, strain CNB1, active compounds read low): 0.987 | normalized growth (S. cerevisiae deletion strains, locus YKR001C, strain vps1, active compounds read low): 0.857 (active) | normalized growth (S. cerevisiae deletion strains, locus YKR026C, strain gcn3, active compounds read low): 0.944 | normalized growth (S. cerevisiae deletion strains, locus YKR091W, strain srl3, active compounds read low): 0.967 | normalized growth (S. cerevisiae deletion strains, locus YLL001W, strain dnm1, active compounds read low): 0.96 | normalized growth (S. cerevisiae deletion strains, locus YLL026W, active compounds read low): 0.976 | normalized growth (S. cerevisiae deletion strains, locus YLL041C, strain sdh2, active compounds read low): 0.975 | normalized growth (S. cerevisiae deletion strains, locus YLR027C, strain aat2, active compounds read low): 0.978 | normalized growth (S. cerevisiae deletion strains, locus YLR039C, strain RIC1, active compounds read low): 0.686 | normalized growth (S. cerevisiae deletion strains, locus YLR058C, strain SHM2, active compounds read low): 0.972 | normalized growth (S. cerevisiae deletion strains, locus YLR102C, strain apc9, active compounds read low): 0.971 | normalized growth (S. cerevisiae deletion strains, locus YLR221C, strain rsa3, active compounds read low): 0.972 | normalized growth (S. cerevisiae deletion strains, locus YLR258W, strain gsy2, active compounds read low): 0.966 | normalized growth (S. cerevisiae deletion strains, locus YLR262C, strain YPT6 (second series), active compounds read low): 0.856 (active) | normalized growth (S. cerevisiae deletion strains, locus YLR262C, strain YPT6, active compounds read low): 0.719 | normalized growth (S. cerevisiae deletion strains, locus YLR268W, strain sec22, active compounds read low): 1.01 | normalized growth (S. cerevisiae deletion strains, locus YLR320W, strain mms22, active compounds read low): 0.884 | normalized growth (S. cerevisiae deletion strains, locus YLR330W, strain CHS5, active compounds read low): 0.984 | normalized growth (S. cerevisiae deletion strains, locus YLR342W, strain FKS1 (second series), active compounds read low): 0.942 | normalized growth (S. cerevisiae deletion strains, locus YLR342W, strain FKS1, active compounds read low): 0.969 | normalized growth (S. cerevisiae deletion strains, locus YLR357W, strain rsc2, active compounds read low): 0.935 | normalized growth (S. cerevisiae deletion strains, locus YLR370C, strain arc18, active compounds read low): 0.964 | normalized growth (S. cerevisiae deletion strains, locus YLR371W, strain rom2, active compounds read low): 0.975 | normalized growth (S. cerevisiae deletion strains, locus YLR384C, strain iki3, active compounds read low): 0.982 | normalized growth (S. cerevisiae deletion strains, locus YLR418C, strain cdc73, active compounds read low): 0.953 | normalized growth (S. cerevisiae deletion strains, locus YML016C, strain PPZ1, active compounds read low): 1 | normalized growth (S. cerevisiae deletion strains, locus YML032C, strain rad52, active compounds read low): 0.967 | normalized growth (S. cerevisiae deletion strains, locus YML120C, strain ndi1, active compounds read low): 0.986 | normalized growth (S. cerevisiae deletion strains, locus YML124C, strain tub3, active compounds read low): 0.983 | normalized growth (S. cerevisiae deletion strains, locus YMR058W, strain fet3, active compounds read low): 0.919 | normalized growth (S. cerevisiae deletion strains, locus YMR078C, strain ctf18, active compounds read low): 0.964 | normalized growth (S. cerevisiae deletion strains, locus YMR125W, strain sto1, active compounds read low): 0.977 | normalized growth (S. cerevisiae deletion strains, locus YMR129W, active compounds read low): 0.977 | normalized growth (S. cerevisiae deletion strains, locus YMR205C, strain PFK2, active compounds read low): 0.919 | normalized growth (S. cerevisiae deletion strains, locus YMR223W, strain ubp8, active compounds read low): 0.953 | normalized growth (S. cerevisiae deletion strains, locus YMR231W, strain pep5, active compounds read low): 0.974 | normalized growth (S. cerevisiae deletion strains, locus YMR263W, strain SAP30, active compounds read low): 1 | normalized growth (S. cerevisiae deletion strains, locus YMR307W, strain GAS1, active compounds read low): 0.966 | normalized growth (S. cerevisiae deletion strains, locus YNL067W, strain RPL9B, active compounds read low): 0.987 | normalized growth (S. cerevisiae deletion strains, locus YNL071W, strain lat1, active compounds read low): 0.857 (active) | normalized growth (S. cerevisiae deletion strains, locus YNL128W, strain TEP1, active compounds read low): 0.995 | normalized growth (S. cerevisiae deletion strains, locus YNL153C, strain GIM3, active compounds read low): 1 | normalized growth (S. cerevisiae deletion strains, locus YNL209W, strain ssb2, active compounds read low): 0.983 | normalized growth (S. cerevisiae deletion strains, locus YNL233W, strain BNI4, active compounds read low): 0.981 | normalized growth (S. cerevisiae deletion strains, locus YNL248C, strain rpa49, active compounds read low): 0.972 | normalized growth (S. cerevisiae deletion strains, locus YNL250W, strain rad50, active compounds read low): 0.924 | normalized growth (S. cerevisiae deletion strains, locus YNL271C, strain bni1, active compounds read low): 0.973 | normalized growth (S. cerevisiae deletion strains, locus YNL298W, strain CLA4, active compounds read low): 0.956 | normalized growth (S. cerevisiae deletion strains, locus YNL307C, strain MCK1, active compounds read low): 0.733 (active) | normalized growth (S. cerevisiae deletion strains, locus YNL322C, strain KRE1 (second series), active compounds read low): 0.996 | normalized growth (S. cerevisiae deletion strains, locus YNL322C, strain KRE1, active compounds read low): 0.986 | normalized growth (S. cerevisiae deletion strains, locus YNR049C, strain mso1, active compounds read low): 0.971 | normalized growth (S. cerevisiae deletion strains, locus YNR052C, strain pop2, active compounds read low): 0.977 | normalized growth (S. cerevisiae deletion strains, locus YOL006C, strain TOP1, active compounds read low): 0.836 | normalized growth (S. cerevisiae deletion strains, locus YOL012C, strain htz1): 0.8 | normalized growth (S. cerevisiae deletion strains, locus YOL147C, strain pex11, active compounds read low): 0.987 | normalized growth (S. cerevisiae deletion strains, locus YOR001W, strain rrp6, active compounds read low): 0.971 | normalized growth (S. cerevisiae deletion strains, locus YOR061W, strain CKA2, active compounds read low): 0.986 | normalized growth (S. cerevisiae deletion strains, locus YOR069W, strain VPS5, active compounds read low): 0.99 | normalized growth (S. cerevisiae deletion strains, locus YOR070C, strain gyp1, active compounds read low): 0.98 | normalized growth (S. cerevisiae deletion strains, locus YOR080W, strain dia2, active compounds read low): 0.97 | normalized growth (S. cerevisiae deletion strains, locus YOR083W, strain WHI5, active compounds read low): 0.996 | normalized growth (S. cerevisiae deletion strains, locus YOR106W, strain vam3, active compounds read low): 0.978 | normalized growth (S. cerevisiae deletion strains, locus YOR136W, strain idh2, active compounds read low): 0.965 | normalized growth (S. cerevisiae deletion strains, locus YOR144C, strain elg1, active compounds read low): 0.986 | normalized growth (S. cerevisiae deletion strains, locus YOR184W, strain ser1, active compounds read low): 0.895 | normalized growth (S. cerevisiae deletion strains, locus YOR265W, strain rbl2, active compounds read low): 0.978 | normalized growth (S. cerevisiae deletion strains, locus YOR270C, strain vph1, active compounds read low): 0.924 | normalized growth (S. cerevisiae deletion strains, locus YOR290C, strain snf2, active compounds read low): 0.89 | normalized growth (S. cerevisiae deletion strains, locus YOR316C, strain cot1, active compounds read low): 0.982 | normalized growth (S. cerevisiae deletion strains, locus YPL051W, strain arl3, active compounds read low): 0.985 | normalized growth (S. cerevisiae deletion strains, locus YPL055C, strain LGE1, active compounds read low): 0.972 | normalized growth (S. cerevisiae deletion strains, locus YPL078C, strain atp4, active compounds read low): 0.967 | normalized growth (S. cerevisiae deletion strains, locus YPL106C, strain sse1, active compounds read low): 0.931 | normalized growth (S. cerevisiae deletion strains, locus YPL240C, strain hsp82, active compounds read low): 0.978 | normalized growth (S. cerevisiae deletion strains, locus YPL241C, strain CIN2, active compounds read low): 0.986 | normalized growth (S. cerevisiae deletion strains, locus YPR119W, strain clb2, active compounds read low): 0.969 | normalized growth (S. cerevisiae deletion strains, locus YPR141C, strain kar3, active compounds read low): 0.975 | normalized growth (S. cerevisiae deletion strains, locus YPR163C, strain tif3, active compounds read low): 0.965 | normalized growth (S. cerevisiae deletion strains, locus YPR167C, strain met16, active compounds read low): 0.986 | normalized growth (S. cerevisiae deletion strains, strain wtn01, active compounds read low): 0.972 | normalized growth (S. cerevisiae strains, strain wild type, active compounds read low): 0.976

Reference: PubChem BioAssay AID1159580 (chemical genetic matrix, 2015)
